In PubChem BioAssay (Tox21):
A number with no mark means an inactive call. Calls of active or inactive are those of the source. Calls follow the shape of the full dose curve.
% is scaled to controls: 0 for no effect and ±100 for the full control effect.

These molecules were tested against Acetylcholinesterase (Homo sapiens) (UniProt P22303) (assay: Acetylcholinesterase (AChE) small molecule antagonists: enzyme-based qHTS assay with human liver microsomes (AID 1347399; also: nearly all actives have a fitted effect of over 60% in size)). Conditions: Potency: qHTS inhibition; outcome: qHTS inhibition; series mostly up to 115 µM; activity change, negative = inhibition: at the top concentration.
Chain of Acetylcholinesterase (Homo sapiens) (P22303 whole entry, looked up): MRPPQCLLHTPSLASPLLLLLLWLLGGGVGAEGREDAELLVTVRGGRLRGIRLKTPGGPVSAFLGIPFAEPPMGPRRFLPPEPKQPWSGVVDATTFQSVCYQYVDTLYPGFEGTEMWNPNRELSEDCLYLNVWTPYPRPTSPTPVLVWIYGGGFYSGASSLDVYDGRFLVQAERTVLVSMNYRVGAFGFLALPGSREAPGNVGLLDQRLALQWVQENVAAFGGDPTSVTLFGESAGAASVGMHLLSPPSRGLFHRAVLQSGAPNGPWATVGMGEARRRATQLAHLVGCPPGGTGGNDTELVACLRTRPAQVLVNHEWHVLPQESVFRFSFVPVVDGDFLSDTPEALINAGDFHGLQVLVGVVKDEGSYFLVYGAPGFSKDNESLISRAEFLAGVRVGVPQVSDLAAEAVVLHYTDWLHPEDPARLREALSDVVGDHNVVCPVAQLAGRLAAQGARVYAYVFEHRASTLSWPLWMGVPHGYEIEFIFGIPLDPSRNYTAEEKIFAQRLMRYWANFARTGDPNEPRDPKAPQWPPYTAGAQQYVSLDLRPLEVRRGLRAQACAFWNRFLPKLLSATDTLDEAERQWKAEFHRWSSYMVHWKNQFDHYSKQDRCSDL
Source text: National Center for Advancing Translational Sciences [NCATS]
Division of Preclinical Innovation [DPI]
U.S. Environmental Protection Agency [EPA]
National Institutes of Environmental Health Sciences [NIEHS]
National Toxicology Program [NTP]
U.S. Food and Drug Administration [FDA]
Acetylcholinesterase (AChE) is the primary cholinesterase in the body that hydrolyzes a key neurotransmitter, acetylcholine. Inhibition of AChE activity can lead to neurotoxicity. The known inhibitors include organophosphorous pesticides (OP), chemical warfare agents, drugs, and various phytochemicals. Some compounds like OP compounds may need metabolic activation to be active AChE inhibitors. The cytochrome P450 (CYP) superfamily in the human microsomes is responsible for the metabolism of various endogenous and exogenous compounds.
An enzyme-based assay with the recombinant human AChE, human liver microsomes and Amplite Colormetric acetylcholinesterase assay kit (AAT Bioquest, Sunnyvale, CA) was used to evaluate compounds in the Tox21 10K library that need metabolic activation for AChE inhibition. The assay uses 5, 5-dithiobis-(2-nitrobenzoic acid) (DTNB) to quantify the thiocholine produced from the hydrolysis of acetylthiocholine by AChE.
Tox21 Assay Protocol Summary:
For the enzyme-based AChE assay with microsomes addition, a mixture of human AChE (50 mU/mL) and human liver microsomes (0.25 mg/mL, final concentration) in 3 uL/well was dispensed into black, clear-bottom 1536-well plates using a Multidrop Combi dispenser (Thermo Scientific, MA). Then, 23 nL of compound or DMSO (vehicle control) was transferred into the assay plates by a Pintool Station (Wako Automation, CA). Following compound addition, 1 uL of NADPH (0.25 mg/mL, final concentration) was transferred to the assay plate by a Flying Reagent Dispenser (Beckman Coulter, CA). The plates were incubated for 30 min at 37 C and 5% CO2, followed by the addition of 4 uL of colorimetric detection cocktail solution (DTNB, acetylthiocholine) into each well using a Flying Reagent Dispenser (Beckman Coulter, CA) and then 10 min incubation at room temperature.
With C=CCC1(C(C)CC)C(=O)NC(=O)NC1=O (stereo not given) the “activity change, negative = inhibition” value was -5.08% [at 53 µM].
c1cncc([C@@H]2CCCCN2)c1 was tested, and the “activity change, negative = inhibition” value was -0.623%.
Oc1ccc(Cc2ccc(O)cc2)cc1 was tested, and the “activity change, negative = inhibition” value was 0.657%.
NC(=O)CS(=O)C(c1ccccc1)c1ccccc1 (stereo not given) was tested, and the “activity change, negative = inhibition” value was 1.9% [at 53 µM].
For COc1cc(CCN)cc(OC)c1OC, the “activity change, negative = inhibition” value was 0.188%.
For O=C(CCl)NCO, the “activity change, negative = inhibition” value was -0.985%.
In the case of CCOC(=O)COc1ccc(Cl)cc1Cl, the “activity change, negative = inhibition” value is reported as -0.306%.
With CS(=O)(=O)Cl the “activity change, negative = inhibition” value was 0.341%.
C[C@H]1CCCC(=O)CCC/C=C/c2cc(O)cc(O)c2C(=O)O1 was tested, and the Potency was “inactive”.
With O=C(O)C(Cl)Br (stereo not given) the “activity change, negative = inhibition” value was 2.23%.
With O=S1(=O)OCCO1 the “activity change, negative = inhibition” value was 0.936%.
O=c1[nH]oc2c1CCNC2 was tested, and the “activity change, negative = inhibition” value was -1.83% [at 53 µM].
For CCOC(=O)CC(SP(=S)(OC)OC)C(=O)OCC (stereo not given), the Potency was “inactive”.
In the case of CCNc1nc(NCC)nc(SC)n1, the “activity change, negative = inhibition” value is reported as -0.583%.
COc1cccc(C=O)c1 was tested, and the “activity change, negative = inhibition” value was 0.688%.
With CCN1CCCC1CNC(=O)C(O)(c1ccccc1)c1ccccc1 (stereo not given) the “activity change, negative = inhibition” value was 0.336% [at 53 µM].
In the case of CC(C)(N)Cc1ccc(Cl)cc1, the “activity change, negative = inhibition” value is reported as -1.06% [at 53 µM].
With CCOc1cc(OP(=S)(OC)OC)nc(CC)n1 the “activity change, negative = inhibition” value was -1.07%.
CC1N=C(N)OC1c1ccccc1 (stereo not given) was tested, and the “activity change, negative = inhibition” value was 1.92%.
CCOC1Oc2ccc(OS(C)(=O)=O)cc2C1(C)C (stereo not given) was tested, and the “activity change, negative = inhibition” value was 0%.
In the case of CCCCCCCC(=O)Cl, the “activity change, negative = inhibition” value is reported as -0.65%.
Cc1ccc2cc(C)ccc2c1 was tested, and the “activity change, negative = inhibition” value was 0.341%.
With OCC(Cl)CCl (stereo not given) the “activity change, negative = inhibition” value was 0.998%.
For C/C(=N\NC(=O)Nc1cc(F)cc(F)c1)c1ncccc1C(=O)O, the Potency was “inactive”.
Nc1c(Cl)c(F)nc(OCC(=O)O)c1Cl was tested, and the “activity change, negative = inhibition” value was -0.17%.
In the case of O=C1CC(=O)NC(=O)N1, the “activity change, negative = inhibition” value is reported as -0.333%.
In the case of CC(C)[C@]12CC(=O)[C@H](C)[C@H]1C2, the “activity change, negative = inhibition” value is reported as 1.65%.
For CC(C)C(C)(N)C#N (stereo not given), the “activity change, negative = inhibition” value was 0%.
With CCOC(=O)c1ncn2c1CN(C)C(=O)c1c(I)cccc1-2 the “activity change, negative = inhibition” value was -1.68% [at 53 µM].
With NNC(N)=O the “activity change, negative = inhibition” value was 0.341%.
With O=C(O)C(F)(F)C(F)(F)C(F)(F)C(F)(F)C(F)(F)C(F)(F)F the “activity change, negative = inhibition” value was 0.437%.
With [O-][Br+2]([O-])O the “activity change, negative = inhibition” value was 0.492% [at 53 µM].
For CCSC(=O)Cl, the “activity change, negative = inhibition” value was 0.37%.
With CC#Cc1cc(C)nc(Nc2ccccc2)n1 the “activity change, negative = inhibition” value was 1.6%.
In the case of [P]#[In], the “activity change, negative = inhibition” value is reported as 0.153%.
With ClCC1CO1 (stereo not given) the “activity change, negative = inhibition” value was 2.87%.
With CCOC(=O)CCl the “activity change, negative = inhibition” value was 1.19%.
For O=P(O)(O)CN(CP(=O)(O)O)CP(=O)(O)O, the Potency was “inactive”.
With C/C=C/CC#N the “activity change, negative = inhibition” value was -1.37%.
BrCC1CO1 (stereo not given) was tested, and the “activity change, negative = inhibition” value was -0.082%.
